PubChem BioAssay AID1159580 (chemical genetic matrix, 2015)
About 2,000 (36%) of roughly 5,500 compounds were called active. Inconclusive results (about 18%) are left out. Cut-off read from the data, not from the text of the source: active = normalized growth mostly below about 0.91 (no sharp cut-off); inconclusive = no clear call, values can overlap the other calls; inactive = mostly above about 0.92. Some of the results follow.

Assay: chemical genetic growth profiling, strain panel (AID 1159580);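 note: tested at 20 µM; growth read once vehicle control cultures reached saturation at 30 °C; 1 = growth at the plate median or of vehicle wells; lower values mean less growth of the strain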
Conditions: S. cerevisiae deletion strains, growth OD

Measured: normalized growth

CCOC(=O)c1c(C)c(Cl)c(O)c(Cl)c1O
active: locus YAL021C, strain ccr4, hits give low values 0.682 | locus YAL026C, strain drs2, hits give low values 0.469 | locus YAL030W, strain snc1, hits give low values 0.692 | locus YBL061C, strain skt5, hits give low values 0.637 | locus YBR009C, strain hhf1, hits give low values 0.407 | locus YBR023C, strain chs3, hits give low values 0.589 | locus YBR171W, strain sec66, hits give low values 0.619 | locus YBR231C, strain swc5, hits give low values 0.469 | locus YBR279W, strain paf1, hits give low values 0.686 | locus YCL011C, strain gbp2, hits give low values 0.499 | locus YCL016C, strain dcc1, hits give low values 0.495 | locus YCL061C, strain MRC1, hits give low values 0.408 | locus YCL069W, strain vba3, hits give low values 0.407 | locus YCR088W, strain abp1, hits give low values 0.517 | locus YDL005C, strain med2, hits give low values 0.76 | locus YDL040C, strain nat1, hits give low values 0.663 | locus YDR001C, strain nth1, hits give low values 0.516 | locus YDR069C, strain doa4, hits give low values 0.72 | locus YDR137W, strain rgp1, hits give low values 0.266 | locus YDR159W, strain sac3, hits give low values 0.459 | locus YDR195W, strain ref2 0.697 | locus YDR297W, strain sur2, hits give low values 0.677 | locus YDR334W, strain swr1, hits give low values 0.361 | locus YDR335W, strain msn5, hits give low values 0.517 | locus YDR392W, strain spt3, hits give low values 0.0936 | locus YEL003W, strain gim4, hits give low values 0.397 | locus YEL037C, strain rad23, hits give low values 0.666 | locus YEL061C, strain CIN8 (second series), hits give low values 0.171 | locus YER015W, strain faa2, hits give low values 0.652 | locus YER016W, strain bim1, hits give low values 0.559 | locus YER111C, strain swi4, hits give low values 0.189 | locus YER155C, strain BEM2 (second series), hits give low values 0.15 | locus YFR010W, strain ubp6, hits give low values 0.696 | locus YGL167C, strain pmr1, hits give low values 0.67 | locus YGL173C, strain kem1, hits give low values 0.512 | locus YGL227W, strain vid30, hits give low values 0.188 | locus YGL240W, strain doc1, hits give low values 0.375 | locus YGL253W, strain hxk2, hits give low values 0.254 | locus YHR013C, strain ard1, hits give low values 0.634 | locus YHR027C, strain rpn1, hits give low values 0.719 | locus YHR142W, strain chs7, hits give low values 0.245 | locus YJL092W, strain hpr5, hits give low values 0.456 | locus YJL095W, strain BCK1 (second series), hits give low values 0.292 | locus YJL115W, strain asf1, hits give low values 0.667 | locus YJL129C, strain trk1, hits give low values 0.261 | locus YJL154C, strain vps35, hits give low values 0.702 | locus YJL164C, strain tpk1, hits give low values 0.467 | locus YJL166W, strain qcr8, hits give low values 0.448 | locus YJL187C, strain SWE1, hits give low values 0.61 | locus YKL160W, strain elf1, hits give low values 0.454 | locus YKR026C, strain gcn3, hits give low values 0.697 | locus YKR091W, strain srl3, hits give low values 0.677 | locus YLL001W, strain dnm1, hits give low values 0.563 | locus YLL026W, hits give low values 0.436 | locus YLL041C, strain sdh2, hits give low values 0.635 | locus YLR027C, strain aat2, hits give low values 0.517 | locus YLR221C, strain rsa3, hits give low values 0.398 | locus YLR258W, strain gsy2, hits give low values 0.561 | locus YLR262C, strain YPT6 (second series), hits give low values 0.277 | locus YLR320W, strain mms22, hits give low values 0.27 | locus YLR342W, strain FKS1, hits give low values 0.369 | locus YLR357W, strain rsc2, hits give low values 0.64 | locus YLR370C, strain arc18, hits give low values 0.701 | locus YLR384C, strain iki3, hits give low values 0.681 | locus YML120C, strain ndi1, hits give low values 0.409 | locus YMR058W, strain fet3, hits give low values 0.429 | locus YMR125W, strain sto1, hits give low values 0.259 | locus YMR129W, hits give low values 0.651 | locus YMR205C, strain PFK2, hits give low values 0.283 | locus YMR231W, strain pep5, hits give low values 0.361 | locus YNL071W, strain lat1, hits give low values 0.127 | locus YNL209W, strain ssb2, hits give low values 0.753 | locus YNL248C, strain rpa49, hits give low values 0.645 | locus YNL322C, strain KRE1 (second series), hits give low values 0.783 | locus YNR049C, strain mso1, hits give low values 0.432 | locus YOR001W, strain rrp6, hits give low values 0.4 | locus YOR070C, strain gyp1, hits give low values 0.499 | locus YOR080W, strain dia2, hits give low values 0.701 | locus YOR083W, strain WHI5, hits give low values 0.608 | locus YOR106W, strain vam3, hits give low values 0.459 | locus YOR265W, strain rbl2, hits give low values 0.676 | locus YOR270C, strain vph1, hits give low values 0.214 | locus YOR290C, strain snf2, hits give low values 0.424 | locus YPL051W, strain arl3, hits give low values 0.414 | locus YPL078C, strain atp4, hits give low values 0.391 | locus YPL106C, strain sse1, hits give low values 0.568 | locus YPL240C, strain hsp82, hits give low values 0.492
